# Results taken from PubChem BioAssay (NCATS).
# Several values for one entry are separate records, joined by “and”; a condition that tells them apart may be missing. Equal values may be shown once. Records with an inconclusive call do not appear. Entries that show only a call come without a potency. Activity calls are given as the source filed them. Calls follow the shape of the dose curve; as a rule, active = well fitted cell-killing curve with a large enough effect; inconclusive = small, poorly fitted or top-dose-only effect; inactive = flat fitted curve, though single readings scatter. Peptide text beside a SMILES is read from it.
# Test: qHTS of pediatric cancer cell lines to identify multiple opportunities for drug repurposing: Primary screen for TC32 cells (AID 1347089); also: nearly all actives have a fitted effect of over 60% in size
# Conditions: TC32 Ewing sarcoma viability, CellTiter-Glo luminescence, 48 h; series mostly up to 45.8 µM
# From the text: Drug repurposing or repositioning has been offered as a strategy for drug development in oncology programs. This approach has special potential for childhood cancers and other rare or orphan diseases, where the expected return on new drug development has been a disincentive to pharmaceuticals.
# In this project we exploit the poly-pharmacology of drugs to discover new indications via phenotypic screening of a panel of 19 well-characterized cell lines derived from solid tumors seen in children and adolescents. The goal is to identify approved drugs with previously unrecognized anticancer properties that has the potential to reveal new mechanisms and biological processes involved in carcinogenesis or drug resistance. We employed a titration-based paradigm (quantitative high-throughput screening or qHTS), where all compounds were tested at multiple concentrations for their effect on cell viability. Concentration-response curves (CRCs) were derived directly from the primary screen, and both potency and efficacy values were used to identify compounds with robust bioactivity profiles. We screened the NIH Chemical Genomics Center (NCGC) Pharmaceutical Collection (NPC) and Mechanism Interrogation Plate (MIPE) small molecule collections of approved and investigational compounds against these cell lines; and measured metabolically active cells after 48 hours of compound treatment as a proxy for cell viability.
# Assay Submitter: Nathalia J. Martinez, National Center for Advancing Translational Sciences, National Institutes of Health, Rockville, MD, USA; email: natalia.martinez@nih.gov
# [1] Shen, M et al. Quantitative high-throughput phenotypic screening of pediatric cancer cell lines identifies multiple opportunities for drug repurposing. Oncotarget 2017 Dec 19;9(4):4758-4772. PMID 29435139.
# The cells were obtained from University of North Carolina (UNC), Pediatric Preclinical Testing Program (PPT), and Coriell Institute (CI).
# qHTS cell viability assay:
# Cells were assayed in growth media at a density of 500-1,000 cells/well. Five microliters of cells were dispensed into 1,536-well, white, solid-bottom, TC-treated plates (Greiner Bio One) using a multidrop dispenser and incubated at 37 degrees C, 5% CO2, under a humidified atmosphere for 5 hours. Twenty-three nanoliters of compounds and controls (neutral control DMSO or positive control bortezomib at final concentration of 2.3 uM) were subsequently transferred by Kalypsys pintool. For primary screens, the MIPE collection was tested at 11-point dilutions (final concentrations range from 0.78 nM to 46 µM) and the NPC collection at 8-point dilutions (final concentrations range from 0.59 nM to 46 µM). Compounds tested in follow-up screens were assayed at 11-point dilutions. Cells were incubated for 48 hours, followed by addition of 3 uL of CellTiter-Glo (Promega). After a 15min incubation at room temperature, samples were analyzed for luminescence intensity using a ViewLux High-throughput CCD imager equipped with clear filters.
# Potency is read from the fitted curve at half-maximal effect.
row,Structure (SMILES),Potency
1,Cc1cccc(C#Cc2ccccc2)n1,inactive
2,COC1=C(OC)C(=O)C(CCCCCCCCCCO)=C(C)C1=O,inactive
3,Oc1ccc2ccccc2c1SSc1c(O)ccc2ccccc12,inactive
4,NCCCCNCCCN,inactive
5,O=C(CS(=O)Cc1ccco1)NCC=CCOc1cc(CN2CCCCC2)ccn1 (stereo not given),inactive
6,Nc1ncn([C@H]2C[C@H](O)[C@@H](CO)O2)c(=O)n1,inactive
7,O=C(O)c1cc(=O)c2c(OCC(O)COc3cccc4oc(C(=O)O)cc(=O)c34)cccc2o1,inactive
8,CC(C)c1ccc2oc3nc(N)c(C(=O)O)cc3c(=O)c2c1,inactive
9,C[C@]12CCC(=O)C=C1CC[C@@H]1[C@H]2[C@@H](O)C[C@@]2(C)[C@H]1CC[C@]2(O)C(=O)CO,inactive
10,CCCCCCCCOc1ccccc1C(=O)Nc1ccc(C(=O)OCC[N+](C)(CC)CC)cc1,inactive
11,O=C(OC1C[C@H]2CC[C@@H](C1)[N+]21CCCC1)C(O)(c1ccccc1)c1ccccc1 (stereo not given in full),inactive
12,C[C@@H](N)C1CCC(C(=O)Nc2ccncc2)CC1 (stereo not given in full),inactive
13,CC(S)C(=O)NCC(=O)O (stereo not given),inactive
14,CCOC(=O)C(C)Oc1cccc2c(=O)n(CC(=O)Nc3ccc4c(c3)OCCO4)ccc12 (stereo not given),inactive
15,COCCCOc1ccnc(CS(=O)c2nc3ccccc3[nH]2)c1C (stereo not given),inactive
16,O=C(O)CCNC(=O)c1ccc(N=Nc2ccc(O)c(C(=O)O)c2)cc1,inactive
17,Nc1nc(Cl)nc2c1ncn2[C@H]1C[C@H](O)[C@@H](CO)O1,1.17 µM (active)
18,CCN(CC)CCOc1ccc(Cc2ccccc2)cc1,inactive
19,Clc1ccc(C(Cn2ccnc2)OCc2c(Cl)cccc2Cl)c(Cl)c1 (stereo not given),inactive
20,COC(=O)[C@H](Cc1ccccc1)NC(=O)[C@@H](N)CC(=O)O (H-Asp-Phe-OMe),inactive

row,Structure (SMILES),Potency
1,CC(=O)O[C@H]1C(=O)[C@@]2(C)C([C@H](OC(=O)c3ccccc3)[C@]3(O)C[C@H](OC(=O)[C@H](O)[C@@H](NC(=O)c4ccccc4)c4ccccc4)C(C)=C1C3(C)C)[C@]1(OC(C)=O)CO[C@@H]1C[C@@H]2O (stereo not given in full),0.0017 µM (active)
2,CC1Cc2ccccc2N1NC(=O)c1ccc(Cl)c(S(N)(=O)=O)c1 (stereo not given),inactive
3,C[Se]CCC(N)C(=O)O (stereo not given),inactive
4,CCCCc1ccc2nc(NC(=O)OC)[nH]c2c1,117 nM (active) and 47 nM (active)
5,CCCOc1ccc2nc(NC(=O)OC)[nH]c2c1,187 nM (active) and 131 nM (active)
6,O=c1c(O)c(-c2ccc(O)cc2O)oc2cc(O)cc(O)c12,inactive
7,Clc1ccc2c(N3CCN(CCCN4CCN(c5ccnc6cc(Cl)ccc56)CC4)CC3)ccnc2c1,inactive
8,Cc1cc2cc3c(C)cc(=O)oc3c(C)c2o1,inactive
9,O=c1oc2cc(O)ccc2s1,inactive
10,Nc1cc(C(Cl)=C(Cl)Cl)c(S(N)(=O)=O)cc1S(N)(=O)=O,inactive
11,O=c1ccc2ccc(O)c(O)c2o1,inactive
12,O=C(O)c1cccc(-c2noc(-c3ccccc3F)n2)c1,inactive
13,Cc1c(C(=O)NN2CCCCC2)nn(-c2ccc(Cl)cc2Cl)c1-c1ccc(Cl)cc1,inactive
14,Cc1cccc(CN2CCN(C(c3ccccc3)c3ccc(Cl)cc3)CC2)c1 (stereo not given),inactive
15,CC(=O)N1CCN(c2ccc(OC[C@H]3CO[C@](Cn4ccnc4)(c4ccc(Cl)cc4Cl)O3)cc2)CC1,inactive
16,O=P(O)(O)C(O)(Cn1ccnc1)P(=O)(O)O,inactive
17,Cc1ccc(S(=O)(=O)NC(=O)NN2CC3CCCC3C2)cc1 (stereo not given),inactive
18,Cc1cc(=O)c2c(O)c3c(O)cc(=O)c4c3c3c(cc(O)c1c23)C(C)(C)C=4O,inactive
19,O=C(c1ccccc1)c1ccc2n1CCC2C(=O)O (stereo not given),inactive
20,CCN(CC)C(=S)SSC(=S)N(CC)CC,989 nM (active) and 4.19 µM (active)
